Results filed as inconclusive are left out. Activity calls are given as the source filed them. Calls come from the whole dose curve.
Columns and labels:
[1] = target: Acetylcholinesterase (Homo sapiens) (UniProt P22303); test: Acetylcholinesterase (AChE) small molecule antagonists: colormetric cell-based qHTS assay (AID 1347395); note: nearly all actives have a fitted effect of over 30% in size
Method in brief: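 Cells (SH-SY5Y, 2,000 per well) are seeded and left overnight at 37 C. Compound is added for 30 min, then DTNB and acetylthiocholine for a further 90 min at 37 C before absorbance-based thiocholine detection.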

[2] = target: Acetylcholinesterase (Homo sapiens) (UniProt P22303); test: Acetylcholinesterase (AChE) small molecule antagonists: enzyme-based qHTS assay (AID 1347397); details: Potency: AChE enzyme activity inhibition; outcome: AChE enzyme activity inhibition; note: nearly all actives have a fitted effect of over 55% in size
Method in brief: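 Human recombinant acetylcholinesterase; substrate acetylthiocholine; thiocholine quantified with DTNB (colorimetric). Compound preincubation 30 min RT; reaction 10 min RT.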

[3] = target: Acetylcholinesterase (Homo sapiens) (UniProt P22303); test: Acetylcholinesterase (AChE) small molecule antagonists: fluorescence cell-based qHTS assay (AID 1347398); details: Potency: AChE activity; outcome: AChE activity; note: nearly all actives have a fitted effect of over 50% in size
Method in brief: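 Thiocholine generated from acetylthiocholine by SH-SY5Y cell AChE is detected with Thiolite Green (Ex/Em 490/520 nm) after 40 min at room temperature, following 30 min compound pretreatment at 37 C.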

[4] = target: Acetylcholinesterase (Homo sapiens) (UniProt P22303); test: Acetylcholinesterase (AChE) small molecule antagonists: enzyme-based qHTS assay with human liver microsomes (AID 1347399); details: Potency: qHTS inhibition; outcome: qHTS inhibition; note: nearly all actives have a fitted effect of over 60% in size
Method in brief: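 Recombinant human AChE (50 mU/mL in the enzyme mix) and human liver microsomes (0.25 mg/mL final) were preincubated with compound and NADPH (0.25 mg/mL final) for 30 min at 37 C. Acetylthiocholine/DTNB was then added; thiocholine was read colorimetrically after 10 min at room temperature.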
% is set by controls: 0 for no effect and ±100 for the full control effect.

Chain of Acetylcholinesterase (Homo sapiens) (P22303 whole entry, looked up): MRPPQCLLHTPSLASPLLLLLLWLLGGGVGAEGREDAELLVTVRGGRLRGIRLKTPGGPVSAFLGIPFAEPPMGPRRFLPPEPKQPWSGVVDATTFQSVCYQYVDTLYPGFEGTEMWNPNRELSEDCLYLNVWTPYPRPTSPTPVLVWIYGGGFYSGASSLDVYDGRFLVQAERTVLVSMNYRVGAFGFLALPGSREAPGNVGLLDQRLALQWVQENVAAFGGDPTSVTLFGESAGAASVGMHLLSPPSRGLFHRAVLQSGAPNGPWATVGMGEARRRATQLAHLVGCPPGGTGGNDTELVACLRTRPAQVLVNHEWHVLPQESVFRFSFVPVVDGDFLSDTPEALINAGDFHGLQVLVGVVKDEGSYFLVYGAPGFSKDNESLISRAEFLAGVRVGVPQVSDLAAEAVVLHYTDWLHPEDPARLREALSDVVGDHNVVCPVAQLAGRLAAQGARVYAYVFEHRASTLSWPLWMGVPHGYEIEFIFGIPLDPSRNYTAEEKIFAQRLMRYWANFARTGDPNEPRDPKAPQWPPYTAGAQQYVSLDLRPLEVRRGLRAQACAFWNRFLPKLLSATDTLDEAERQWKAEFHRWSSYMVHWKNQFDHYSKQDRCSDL

Cc1cccc(C(=O)O)c1[N+](=O)[O-]
inactive: Potency [1] | Potency [2] | Potency [3] | Potency [4]

CCCOC(=O)c1ccc(C(=O)OCCC)nc1
inactive: Potency [1] | Potency [2] | Potency [3] | Potency [4]

CC1(C)S[C@@H]2[C@H](NC(=O)[C@H](N)c3ccccc3)C(=O)N2[C@H]1C(=O)O
inactive: Potency [1] | Potency [2] | Potency [3] | Potency [4]

Cc1c(OCC(F)(F)F)ccnc1CS(=O)c1nc2ccccc2[nH]1 (stereo not given)
inactive: Potency [1] | Potency [2] | Potency [3] | Potency [4]

C=C(C)c1cccc(C(=C)C)c1
inactive: Potency [1] | Potency [2] | Potency [3] | Potency [4]

Cc1ccc2nc(-c3ccc(N)cc3)sc2c1S(=O)(=O)O
inactive: Potency [1] | Potency [2] | Potency [3] | Potency [4]

NC[C@H]1O[C@H](O[C@H]2[C@H](O[C@@H]3O[C@H](CO)[C@@H](O)[C@H]3O)C(O)[C@H](N)C[C@@H]2N)[C@H](N)[C@@H](O)[C@@H]1O (stereo not given in full)
inactive: activity, negative = inhibition [1] -1.41% [at 10.5 µM] | activity change, negative = inhibition [2] 0.757% [at 10.5 µM] | activity change, negative = inhibition [3] 8.04% [at 10.5 µM] | activity change, negative = inhibition [4] -2.19% [at 10.5 µM]

[Cl][Dy]([Cl])[Cl]
inactive: Potency [1] | Potency [2] | Potency [3] | Potency [4]

NCCc1ccn[nH]1
inactive: Potency [1] | Potency [2] | Potency [3] | Potency [4]

Cc1cccc(C)c1NC(=O)CN1CCCC1
inactive: Potency [1] | Potency [2] | Potency [3] | Potency [4]

CCCC(C)C(=O)OCC (stereo not given)
inactive: Potency [1] | Potency [2] | Potency [3] | Potency [4]

O=C1c2ccccc2C(=O)C1c1ccc2cc(S(=O)(=O)O)cc(S(=O)(=O)O)c2n1
inactive: Potency [1] | Potency [2] | Potency [3] | Potency [4]

C1CCCNCCC1
inactive: Potency [1] | Potency [2] | Potency [3] | Potency [4]

O=C(O)C[C@H](O)C[C@H](O)/C=C/c1c(C2CC2)nc2ccccc2c1-c1ccc(F)cc1
inactive: activity, negative = inhibition [1] -0.67% [at 23.6 µM] | activity change, negative = inhibition [2] -2.86% [at 23.6 µM] | activity change, negative = inhibition [3] 8.09% [at 23.8 µM] | activity change, negative = inhibition [4] -1.12% [at 23.6 µM]

Cc1cccc(C)c1NC(=O)CN1CCCCCC1
inactive: Potency [1] | Potency [2] | Potency [3] | Potency [4]

N#Cc1ccccc1
inactive: Potency [1] | Potency [2] | Potency [3] | Potency [4]

CCc1occc(=O)c1O
inactive: Potency [1] | Potency [2] | Potency [3] | Potency [4]

C=CC(=O)NC(C)C
inactive: Potency [1] | Potency [2] | Potency [3] | Potency [4]

CCC(CO)CO
inactive: Potency [1] | Potency [2] | Potency [3] | Potency [4]

Cc1cc(O)c(C(C)C)cc1Cl
inactive: Potency [1] | Potency [2] | Potency [3] | Potency [4]

COC(=O)C(C)Oc1ccc(Oc2ncc(C(F)(F)F)cc2Cl)cc1 (stereo not given)
inactive: Potency [1] | Potency [2] | Potency [3] | Potency [4]

C=C1C(=C/C=C2\CCC[C@]3(C)[C@@H]([C@H](C)/C=C/[C@@H](O)C4CC4)CC[C@@H]23)C[C@@H](O)C[C@@H]1O
inactive: Potency [1] | Potency [2] | Potency [3] | Potency [4]

Cc1ccccc1Cl
inactive: Potency [1] | Potency [2] | Potency [3] | Potency [4]

C=C(C)C(=O)NCCC[N+](C)(C)C
inactive: Potency [1] | Potency [2] | Potency [3] | Potency [4]

COC(=O)[C@H]1[C@H]2C[C@@H]3c4[nH]c5cc(OC)ccc5c4CCN3C[C@H]2C[C@@H](OC(=O)/C=C/c2ccc(O)c(OC)c2)[C@@H]1OC
inactive: Potency [1] | Potency [2] | Potency [3] | Potency [4]

Nc1ccc(/C=C/c2ccc(N)cc2S(=O)(=O)O)c(S(=O)(=O)O)c1
inactive: activity, negative = inhibition [1] -0.352% [at 0.435 µM] | activity change, negative = inhibition [2] -0.809% [at 0.435 µM] | activity change, negative = inhibition [3] 2.35% [at 0.439 µM] | activity change, negative = inhibition [4] -0.084% [at 0.435 µM]

CCC(C)OC(=O)c1ccc(O)cc1 (stereo not given)
inactive: Potency [1] | Potency [2] | Potency [3] | Potency [4]

CC(=O)OC1CC(C)OC(C)O1 (stereo not given)
inactive: Potency [1] | Potency [2] | Potency [3] | Potency [4]

CC1CC(C)C(=O)C1=O (stereo not given)
inactive: Potency [1] | Potency [2] | Potency [3] | Potency [4]

O=C(O)c1ccc(Cl)c(Cl)c1
inactive: Potency [1] | Potency [2] | Potency [3] | Potency [4]

COc1cc2c(cc1OC)CN(C(=O)[C@H](C)N[C@@H](CCc1ccccc1)C(=O)O)[C@H](C(=O)O)C2
inactive: Potency [1] | Potency [2] | Potency [3] | Potency [4]

C[C@H]1C[C@H]2[C@@H]3CCC4=CC(=O)C=C[C@]4(C)[C@@]3(F)[C@@H](O)C[C@]2(C)[C@@]1(O)C(=O)COP(=O)(O)O
inactive: Potency [1] | Potency [2] | Potency [3] | Potency [4]

CCCCNCC
inactive: Potency [1] | Potency [2] | Potency [3] | Potency [4]

Cc1cccc(N)n1
inactive: Potency [1] | Potency [2] | Potency [3] | Potency [4]

CC(C)Nc1cccnc1N1CCN(C(=O)c2cc3cc(NS(C)(=O)=O)ccc3[nH]2)CC1
inactive: Potency [1] | Potency [2] | Potency [3] | Potency [4]

CCc1c(C(=O)O)c(=O)cnn1-c1ccc(Cl)cc1
inactive: Potency [1] | Potency [2] | Potency [3] | Potency [4]

O=C(/C=C/C=C/c1ccc2c(c1)OCO2)N1CCCCC1
inactive: Potency [1] | Potency [2] | Potency [3] | Potency [4]

CCOC(=O)OC(C)OC1=C(C(=O)Nc2ccccn2)N(C)S(=O)(=O)c2ccccc21 (stereo not given)
inactive: Potency [1] | Potency [2] | Potency [3] | Potency [4]

CCN(Cc1cccnc1)C(=O)c1cccc(Cl)c1[C@]1(C)C(=O)N(Cc2ccc(OC)cc2OC)c2ccc(Cl)cc21
inactive: Potency [1] | Potency [2] | Potency [3] | Potency [4]

CC1(C)O[C@@H]2[C@@H](CO[C@@]3(COS(N)(=O)=O)OC(C)(C)O[C@@H]23)O1
inactive: Potency [1] | Potency [2] | Potency [3] | Potency [4]

CCC(=O)O
inactive: Potency [1] | Potency [2] | Potency [3] | Potency [4]

CC(C)OC(C)C
inactive: Potency [1] | Potency [2] | Potency [3] | Potency [4]

CCC(CC)Nc1ccc(C)c(C)c1
inactive: Potency [1] | Potency [2] | Potency [3] | Potency [4]

Cc1ccc(C(C)C)cc1O
inactive: Potency [1] | Potency [2] | Potency [3] | Potency [4]

O=c1cc[nH]c(=O)[nH]1
inactive: Potency [1] | Potency [2] | Potency [3] | Potency [4]

Cc1ccc(C(C)C)cc1
inactive: Potency [1] | Potency [2] | Potency [3] | Potency [4]

CC(C(=O)O)c1ccc(/C=C2\CCCCC2=O)cc1 (stereo not given)
inactive: Potency [1] | Potency [2] | Potency [3] | Potency [4]

Cc1ncc(CSSCc2cnc(C)c(O)c2CO)c(CO)c1O
inactive: Potency [1] | Potency [2] | Potency [3] | Potency [4]

CO[Si](OC)(OC)OC
inactive: Potency [1] | Potency [2] | Potency [3] | Potency [4]

C1CSCCS1
inactive: Potency [1] | Potency [2] | Potency [3] | Potency [4]

CCOC(=O)CC(O)(CC(=O)OCC)C(=O)OCC
inactive: Potency [1] | Potency [2] | Potency [3] | Potency [4]

Nc1c(Cl)cc(Cl)cc1[N+](=O)[O-]
inactive: Potency [1] | Potency [2] | Potency [3] | Potency [4]

O=[N+]([O-])c1nccn1CO[C@@H](CO)[C@H](O)CO
inactive: Potency [1] | Potency [2] | Potency [3] | Potency [4]

CC(C)N=C(N)/N=C(\N)Nc1ccc(Cl)cc1
inactive: Potency [1] | Potency [2] | Potency [3] | Potency [4]

CC(=O)N[C@@H](CS)C(=O)O
inactive: Potency [1] | Potency [2] | Potency [3] | Potency [4]

CCOCCOCCO
inactive: Potency [1] | Potency [2] | Potency [3] | Potency [4]

O=C1CCC(=O)O1
inactive: Potency [1] | Potency [2] | Potency [3] | Potency [4]

Nc1ccc(Oc2ccc(Cl)cc2)cc1
inactive: Potency [1] | Potency [2] | Potency [3] | Potency [4]

CC(=O)C1(C)CC2=C(CCCC2(C)C)CC1C (stereo not given)
inactive: Potency [1] | Potency [2] | Potency [3] | Potency [4]

CC1CCCCC1
inactive: Potency [1] | Potency [2] | Potency [3] | Potency [4]

— PubChem BioAssay (Tox21)
